Molecules are shown by their SMILES. Where a name gives a salt, the structure may show the parent alone. ± gives the standard deviation of the averaged measurements.
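Wherever HR repair efficiency (tdTomato+ cells) relative to control is given: compound given one day before doxycycline, which switches on I-SceI endonuclease expression to create double-strand breaks within the integrated reporter.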
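Wherever NHEJ repair efficiency (GFP+ cells) relative to control is given: compound given one day ahead of doxycycline, which switches on I-SceI endonuclease to cut the chromosomally integrated reporter and create DSBs.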

One assay relates to CLZ3 (HCA2 human fibroblast dual HR-NHEJ reporter). Briefly: NHEJ repair efficiency (GFP+ cells) relative to control (log10 fold); higher = more non-homologous end joining. The following applies: 5 µM; doxycycline 0.5 ug/mL.
For `CC(C)c1cc2c(c(O)c1O)[C@@]1(C(=O)O)CCCC(C)(C)[C@@H]1CC2` [Carnosic acid], the “NHEJ repair efficiency (log10)” value amounted to 0.106.
Consider `Oc1cc(O)cc(/C=C/c2ccc(O)cc2O)c1` [Oxy-Resveratrol], for which the “NHEJ repair efficiency (log10)” value was determined as 0.00144.
On the same count and under the same terms, the value for `CN[C@@H](Cc1c[nH]c2ccccc12)C(=O)O` [Abrine] was -0.159; that for `C=C1[C@H]2C[C@@]3([C@@H]1O)[C@@H](CC2=O)[C@]12[C@@H]4C[C@H]3[C@H]1N(CC)C[C@]4(C)CC[C@@H]2O` [Songorine] was -0.0383.
For `C[C@H]1CC[C@@H]2N(C1)C[C@H]1[C@@H]3C[C@H]4[C@@H](C[C@H](O)[C@H]5C[C@@H](O)CC[C@@]54C)[C@@H]3CC[C@@H]1[C@]2(C)O` [Peimine], the “NHEJ repair efficiency (log10)” value was -0.07.
On to `CN[C@@H](C)[C@H](O)c1ccccc1` [Ephedrine hydrochloride], for which the “NHEJ repair efficiency (log10)” value turned out to be 0.0488.
On to `CC(C)(C)[C@]1(O)CC2OC(=O)CC23C(=O)OC2OC(=O)[C@H](O)C231` (some centres undefined) [Bilobalide], for which the “NHEJ repair efficiency (log10)” value turned out to be 0.0452.
Same read-out and setting: the value for `CN1[C@@H]2C[C@@H](OC(=O)[C@H](CO)c3ccccc3)C[C@H]1[C@@H]1O[C@@H]12` [Scopolamine Hydrobromide] was 0.039; that for `CCCC[N+]1(C)[C@@H]2C[C@@H](OC(=O)[C@H](CO)c3ccccc3)C[C@H]1[C@@H]1O[C@@H]12` (some centres undefined) [Scopolamine Butylbromide] was -0.172.
In the case of `c1cc2c(cc1[C@H]1OC[C@H]3[C@@H]1CO[C@@H]3c1ccc3c(c1)OCO3)OCO2` [Sesamin], the “NHEJ repair efficiency (log10)” value turned out to be 0.0857.
As for `O=c1ccc2ccc3occc3c2o1` [Isopsoralen], the “NHEJ repair efficiency (log10)” value was -0.0427.
For the compound `O=C1C=CC(=O)c2c(O)cccc21` [Juglone], the “NHEJ repair efficiency (log10)” value is 0.0328.
Consider `CCN1C[C@]2(COC)[C@H](O)C[C@H](OC)[C@]34C1[C@H]([C@H](OC)[C@H]23)[C@@]1(OC(C)=O)C[C@H](OC)[C@@]2(O)C[C@@H]4[C@@H]1[C@H]2OC(=O)c1ccc(OC)cc1` [Yunaconitine], for which the “NHEJ repair efficiency (log10)” value is -0.0536.
As to `COC1=C[C@@H]2[C@@H]3Cc4ccc(OC)c(O)c4[C@]2(CCN3C)CC1=O` [Sinomenine], the “NHEJ repair efficiency (log10)” value is 0.154.
For the compound `O=c1ccc2cc(O[C@@H]3O[C@H](CO)[C@@H](O)[C@H](O)[C@H]3O)c(O)cc2o1` [Aesculin], the “NHEJ repair efficiency (log10)” value is 0.023.
Take `CCN1C[C@]2(COC)[C@H](O)C[C@H](OC)[C@]34C1[C@H]([C@H](OC)[C@H]23)[C@@]1(OC(C)=O)C[C@H](OC)[C@@]2(O)C[C@@H]4[C@@H]1[C@H]2OC(=O)c1ccccc1` [Indaconitine]: the “NHEJ repair efficiency (log10)” value came out at 0.0186.
On to `O=C(/C=C/c1ccccc1)OC[C@H]1O[C@@H](O[C@@H]2OC=C[C@H]3[C@H](O)[C@@H]4O[C@]4(CO)[C@@H]23)[C@H](O)[C@@H](O)[C@@H]1O` [Picroside I], for which the “NHEJ repair efficiency (log10)” value was -0.0564.
Regarding `CC(=O)OC[C@]12[C@H](OC(C)=O)[C@H](OC(C)=O)[C@@H]3[C@@H](OC(C)=O)[C@@]14O[C@@]3(C)COC(=O)c1cccnc1CCC(C)C(=O)O[C@@H]([C@H](OC(=O)c1ccccc1)[C@@H]2OC(C)=O)[C@]4(C)O` (some centres undefined) [Wilforine], the “NHEJ repair efficiency (log10)” value was -0.122.
Turning to `COC[C@]12CN(C)[C@@H]3[C@@H]4[C@H](OC)[C@H]1[C@@]3([C@@H](OC)C[C@H]2O)[C@@H]1C[C@@]2(O)[C@H](OC(=O)c3ccccc3)[C@@H]1[C@]4(OC(C)=O)[C@@H](O)[C@@H]2OC` [Mesaconitine], the “NHEJ repair efficiency (log10)” value was -0.0215.
As to `CCC1=C[C@H]2CN3CCc4c([nH]c5ccccc45)[C@](C(=O)OC)(C2)[C@H]13` [Catharanthine], the “NHEJ repair efficiency (log10)” value stood at 0.00477.
Turning to `CC[C@H]1CN2CC[C@]3(C(=O)Nc4ccccc43)[C@@H]2C[C@@H]1/C(=C\OC)C(=O)OC` [Rhynchophylline], the “NHEJ repair efficiency (log10)” value is -0.15.
Still for that read-out and setting: under `C=CCSSCC=C` [Garlicin] stands -0.0895; under `COc1cc2c3c(c1OC)-c1ccccc1C[C@H]3N(C)CC2` [Nuciferine], 0.114.

Another assay has the same test system. Briefly: HR repair efficiency (tdTomato+ cells) relative to control (log10 fold); higher = more homologous recombination. The following applies: 5 µM; doxycycline 0.5 ug/mL.
As to `CCC(C)C(=O)O[C@@H]1[C@@H](OC(C)=O)[C@]2(C)[C@H](C(C)=O)CC[C@@]23O[C@]32CC[C@H]3C[C@@H](O[C@H]4C[C@@H](OC)[C@H](O[C@@H]5O[C@H](C)[C@@H](O)[C@@H](OC)[C@H]5O)[C@@H](C)O4)CC[C@]3(C)[C@@H]12` (some centres undefined) [Tenacissoside H], the “HR repair efficiency (log10)” value is 0.0233.
Take `C[C@H]1C(=O)O[C@@H]2CCN3CC=C(COC(=O)[C@](C)(O)[C@]1(C)O)[C@H]23` [Monocrotaline]: the “HR repair efficiency (log10)” value turned out to be 0.0383.
Consider `C/C1=C\C2C(CCC3(CO3)C(O)C3C(O)C(C)CC3(O)C1=O)C2(C)C` (centres undefined) [6,17-Epoxylathyrol], for which the “HR repair efficiency (log10)” value was found to be 0.0115.
Still for that read-out and setting: the value for `CCN1C[C@]2(COC)CC[C@H](O)[C@]34C1[C@H]([C@H](OC)[C@H]23)[C@@]1(O)C[C@H](OC)[C@H]2C[C@@H]4[C@@H]1[C@H]2O` [Neoline] was -0.186.
In the case of `COc1cc([C@H]2OC[C@H]3[C@H]2CO[C@@H]3c2cc(OC)c(O[C@@H]3O[C@H](CO)[C@@H](O)[C@H](O)[C@H]3O)c(OC)c2)cc(OC)c1O[C@@H]1O[C@H](CO)[C@@H](O)[C@H](O)[C@H]1O` [Eleutheroside D], the “HR repair efficiency (log10)” value is -0.0848.
The same measure, in the same setting: under `CCN1C[C@]2(C)CC[C@H](OC)[C@@]34C1[C@]1(OCO[C@@]15C[C@H](OC)[C@H]1C[C@]3(O)[C@@H]5[C@H]1OC)[C@@H](OC(C)=O)[C@H]24` [Deltaline] stands -0.263.
Consider `COc1ccc(Cc2nccc3cc(OC)c(OC)cc23)cc1OC` [Papaverine hydrochloride], for which the “HR repair efficiency (log10)” value is -0.22.
In the case of `CC(C)c1ccc2c(c1O)CC[C@H]1C3=C(CC[C@]21C)C(=O)OC3` [Triptophenolide], the “HR repair efficiency (log10)” value is -0.108 ± 0.2.
`CC(C)c1cc2c(c(O)c1O)[C@@]1(C(=O)O)CCCC(C)(C)[C@@H]1CC2` [Carnosic acid]: the “HR repair efficiency (log10)” value stood at 0.167.
Turning to `Oc1cc(O)cc(/C=C/c2ccc(O)cc2O)c1` [Oxy-Resveratrol], the “HR repair efficiency (log10)” value is -0.164.
Regarding `CN[C@@H](Cc1c[nH]c2ccccc12)C(=O)O` [Abrine], the “HR repair efficiency (log10)” value was -0.21.
Take `C=C1[C@H]2C[C@@]3([C@@H]1O)[C@@H](CC2=O)[C@]12[C@@H]4C[C@H]3[C@H]1N(CC)C[C@]4(C)CC[C@@H]2O` [Songorine]: the “HR repair efficiency (log10)” value came out at 0.115.
Regarding `C[C@H]1CC[C@@H]2N(C1)C[C@H]1[C@@H]3C[C@H]4[C@@H](C[C@H](O)[C@H]5C[C@@H](O)CC[C@@]54C)[C@@H]3CC[C@@H]1[C@]2(C)O` [Peimine], the “HR repair efficiency (log10)” value was -0.0412.
Take `CN[C@@H](C)[C@H](O)c1ccccc1` [Ephedrine hydrochloride]: the “HR repair efficiency (log10)” value is -0.0579.
As for `CC(C)(C)[C@]1(O)CC2OC(=O)CC23C(=O)OC2OC(=O)[C@H](O)C231` (some centres undefined) [Bilobalide], the “HR repair efficiency (log10)” value amounted to 0.0541.
In the case of `CN1[C@@H]2C[C@@H](OC(=O)[C@H](CO)c3ccccc3)C[C@H]1[C@@H]1O[C@@H]12` [Scopolamine Hydrobromide], the “HR repair efficiency (log10)” value is -0.0275.
Take `CCCC[N+]1(C)[C@@H]2C[C@@H](OC(=O)[C@H](CO)c3ccccc3)C[C@H]1[C@@H]1O[C@@H]12` (some centres undefined) [Scopolamine Butylbromide]: the “HR repair efficiency (log10)” value came to 0.0357.
For `c1cc2c(cc1[C@H]1OC[C@H]3[C@@H]1CO[C@@H]3c1ccc3c(c1)OCO3)OCO2` [Sesamin], the “HR repair efficiency (log10)” value turned out to be 0.185.
Same read-out and setting: the value for `O=c1ccc2ccc3occc3c2o1` [Isopsoralen] was -0.0598; that for `O=C1C=CC(=O)c2c(O)cccc21` [Juglone] was -0.281.
In the case of `CCN1C[C@]2(COC)[C@H](O)C[C@H](OC)[C@]34C1[C@H]([C@H](OC)[C@H]23)[C@@]1(OC(C)=O)C[C@H](OC)[C@@]2(O)C[C@@H]4[C@@H]1[C@H]2OC(=O)c1ccc(OC)cc1` [Yunaconitine], the “HR repair efficiency (log10)” value was -0.204.
On the same count and under the same terms, the value for `COC1=C[C@@H]2[C@@H]3Cc4ccc(OC)c(O)c4[C@]2(CCN3C)CC1=O` [Sinomenine] was 0.274; that for `O=c1ccc2cc(O[C@@H]3O[C@H](CO)[C@@H](O)[C@H](O)[C@H]3O)c(O)cc2o1` [Aesculin] was 0.148; that for `CCN1C[C@]2(COC)[C@H](O)C[C@H](OC)[C@]34C1[C@H]([C@H](OC)[C@H]23)[C@@]1(OC(C)=O)C[C@H](OC)[C@@]2(O)C[C@@H]4[C@@H]1[C@H]2OC(=O)c1ccccc1` [Indaconitine] was 0.112.
As to `O=C(/C=C/c1ccccc1)OC[C@H]1O[C@@H](O[C@@H]2OC=C[C@H]3[C@H](O)[C@@H]4O[C@]4(CO)[C@@H]23)[C@H](O)[C@@H](O)[C@@H]1O` [Picroside I], the “HR repair efficiency (log10)” value is -0.0261.
`CC(=O)OC[C@]12[C@H](OC(C)=O)[C@H](OC(C)=O)[C@@H]3[C@@H](OC(C)=O)[C@@]14O[C@@]3(C)COC(=O)c1cccnc1CCC(C)C(=O)O[C@@H]([C@H](OC(=O)c1ccccc1)[C@@H]2OC(C)=O)[C@]4(C)O` (some centres undefined) [Wilforine]: the “HR repair efficiency (log10)” value worked out at 0.027.
`COC[C@]12CN(C)[C@@H]3[C@@H]4[C@H](OC)[C@H]1[C@@]3([C@@H](OC)C[C@H]2O)[C@@H]1C[C@@]2(O)[C@H](OC(=O)c3ccccc3)[C@@H]1[C@]4(OC(C)=O)[C@@H](O)[C@@H]2OC` [Mesaconitine]: the “HR repair efficiency (log10)” value turned out to be 0.0192.
As for `CCC1=C[C@H]2CN3CCc4c([nH]c5ccccc45)[C@](C(=O)OC)(C2)[C@H]13` [Catharanthine], the “HR repair efficiency (log10)” value amounted to 0.0298.
Same read-out and setting: under `CC[C@H]1CN2CC[C@]3(C(=O)Nc4ccccc43)[C@@H]2C[C@@H]1/C(=C\OC)C(=O)OC` [Rhynchophylline] stands -0.0611; under `C=CCSSCC=C` [Garlicin], -0.0428; under `COc1cc2c3c(c1OC)-c1ccccc1C[C@H]3N(C)CC2` [Nuciferine], 0.137.

The values above are taken from the supplement of paper PMC7380943.
